# Measurements: publication PMC8384837, “Expanding the binding specificity for RNA recognition by a PUF domain”
# Target: PUM1 PUF domain R3-GRT (Homo sapiens, UniProt Q14671 828-1176, C935G;Q939T)
# Test: yeast three-hybrid, YBZ-1, SC-Leu-His + 0.5 mM 3-AT, 4 days
# Settings: tags: N-Gal4 AD-HA kept; label: inside an RPR1-promoter hybrid RNA with tandem MS2 sites; ssRNA
# In short: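 Pumilio-1 PUF domain libraries, randomized at the three base-contacting residues of each repeat, were co-expressed with matching RNA elements from a centromeric plasmid in strain YBZ-1, which carries a LexA–MS2 coat fusion and a HIS3 reporter. Transformants grew for four days on SC-Leu (input) or on SC-Leu-His + 0.5 mM 3-AT (selection), and the repeat regions were PCR-amplified and Illumina-sequenced. The interaction score is the log change in variant frequency from input to selection. That logarithm is base 2, with a pseudocount of 1 where a variant was absent.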
row,Sequence,binding signal
1,GGCUAGAACUAGUGGAUCCCCCGGCGCCCGGCGGCUCGAGCCCGGGUAAGUGUAAGUAGUCUGCAUGCCGCCGGGCGCCAUGCCUGCAGGUCGACUCUAGAAAACAUG,1.58 log2 enrichment (interaction score)
2,GGCUAGAACUAGUGGAUCCCCCGGCGCCCGGCGGCUCGAGCCCGGGUAAGUGUAAUUAGUCUGCAUGCCGCCGGGCGCCAUGCCUGCAGGUCGACUCUAGAAAACAUG,1.63 log2 enrichment (interaction score)
3,GGCUAGAACUAGUGGAUCCCCCGGCGCCCGGCGGCUCGAGCCCGGGUAAGUGUAAAUAGUCUGCAUGCCGCCGGGCGCCAUGCCUGCAGGUCGACUCUAGAAAACAUG,2.82 log2 enrichment (interaction score)
